Inconclusive results are not listed. The source made the active and inactive calls. Unless noted, calls follow the shape of the dose curve; as a rule, active = well fitted curve in the direction sought with a large enough effect in the repeat runs; inconclusive = weak or mixed curves; inactive = no such curve, though single readings can be large; an effect the other way counts as inactive or inconclusive.
How the values were obtained:
[1] = qHTS assay to identify small molecule agonists of the peroxisome proliferator-activated receptor delta (PPARd) signaling pathway - cell viability counter screen (AID 743211); also: nearly all actives have a fitted effect of over 55% in size; also: potency is read from the fitted curve at half-maximal effect
In short: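 Multiplexed format: after the 2 h room-temperature LiveBLAzer B/G FRET step, CellTiter-Glo was added to the same wells. Luminescence after 30 min gave cell viability; compound exposure was 17 h at 37C.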

[2] = target: Peroxisome proliferator-activated receptor delta (Homo sapiens) (UniProt Q03181); assay: qHTS assay to identify small molecule agonists of the peroxisome proliferator-activated receptor delta (PPARd) signaling pathway (AID 743212; calls by dose curve; also: % is scaled to controls: 0 for no effect and ±100 for the full control effect)
In short: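 HEK293H UAS-bla reporter cells, human PPARd system; compounds delivered in DMSO after 5 h plating, then at 37 C. Beta-lactamase FRET read, 2 h RT substrate step.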

[3] = qHTS assay to identify small molecule antagonists of the peroxisome proliferator-activated receptor delta (PPARd) signaling pathway - cell viability counter screen (AID 743213); also: % is scaled to controls: 0 for no effect and ±100 for the full control effect; nearly all actives have a fitted effect of over 50% in size
In short: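 Agonist-stimulated (L165041, 300 nM final) HEK293H PPARd UAS-bla cells are exposed to compounds for 17 h at 37 C, and ATP-based luminescence (CellTiter-Glo) from the same wells reports cytotoxicity.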

[4] = target: Peroxisome proliferator-activated receptor delta (Homo sapiens) (UniProt Q03181); assay: qHTS assay to identify small molecule antagonists of the peroxisome proliferator-activated receptor delta (PPARd) signaling pathway (AID 743215; active = well fitted inhibition curve with a large enough effect in the signal ratio in the repeat runs, not every such curve was filed as active; the % refers to the signal ratio; also: series mostly up to about 62 µM; % is scaled to controls: 0 for no effect and ±100 for the full control effect)
In short: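 Inhibition of L165041-driven (300 nM final) PPARd signaling is scored in HEK293H UAS-bla cells. Exposure lasts 17 h at 37 C; beta-lactamase activity is then read by FRET substrate fluorescence after 2 h at room temperature.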

[5] = qHTS assay to identify small molecule agonists of the farnesoid-X-receptor (FXR) signaling pathway - cell viability counter screen (AID 743218); also: % is scaled to controls: 0 for no effect and ±100 for the full control effect; nearly all actives have a fitted effect of over 45% in size
In short: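 Cytotoxicity counter-screen run in parallel, same wells: FXR-UAS-bla HEK 293T cells dosed 16 h at 37 C, viability read by CellTiter-Glo luminescence after 30 min at room temperature.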

[6] = qHTS assay to identify small molecule antagonists of the farnesoid-X-receptor (FXR) signaling pathway - cell viability counter screen (AID 743221; active = well fitted cell-killing curve with a large enough effect in the repeat runs, not every such curve was filed as active; also: % is scaled to controls: 0 for no effect and ±100 for the full control effect; nearly all actives have a fitted effect of over 50% in size)
In short: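 CellTiter-Glo, 30 min RT, luminescence; same wells as the LiveBLAzer FRET read. Cells: FXR-UAS-bla HEK 293T. Treatment: compound with chenodeoxycholic acid 50 uM final, 16 h at 37 C.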

[7] = target: Vitamin D3 receptor (Homo sapiens) (UniProt P11473); assay: qHTS assay to identify small molecule agonists of the vitamin D receptor (VDR) signaling pathway (AID 743222; calls by dose curve; also: % is scaled to controls: 0 for no effect and ±100 for the full control effect)
In short: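 Quantitative HTS agonist-mode screen: compounds in DMSO were pin-transferred onto VDR-bla cells and incubated 16 h at 37C, 5% CO2. Reporter activity was detected with LiveBLAzer B/G FRET substrate after 2 h at room temperature.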

[8] = target: Vitamin D3 receptor (Homo sapiens) (UniProt P11473); assay: qHTS assay to identify small molecule antagonists of the vitamin D receptor (VDR) signaling pathway (AID 743223; active = well fitted inhibition curve with a large enough effect in the signal ratio in the repeat runs, not every such curve was filed as active; the % refers to the signal ratio; also: % is scaled to controls: 0 for no effect and ±100 for the full control effect)
In short: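 After VDR-bla cells are plated and left 4 h at 37C, DMSO-dissolved compounds and 3 nM (final) calcitriol agonist are added. Incubation continues 16 h at 37C; FRET beta-lactamase substrate then develops 2 h at room temperature.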

[9] = qHTS assay to identify small molecule antagonists of the vitamin D receptor (VDR) signaling pathway - cell viability counter screen (AID 743225); also: % is scaled to controls: 0 for no effect and ±100 for the full control effect; nearly all actives have a fitted effect of over 50% in size
In short: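 Cytotoxicity toward the VDR-bla HEK 293T line was scored by ATP-based CellTiter-Glo luminescence, read in the wells already used for the beta-lactamase readout after 16 h compound treatment under 3 nM 1-alpha,25-dihydroxyvitamin D3 stimulation.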

[10] = qHTS assay to identify small molecule agonists of the NFkB signaling pathway (AID 1159509; active = well fitted curve in the direction sought with a large enough effect in the signal ratio in the repeat runs, not every such curve was filed as active; the % refers to the signal ratio)
In short: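 NFkB-bla ME-180 cells with a beta-lactamase reporter under an NF-kB response element were plated overnight, treated with compounds in DMSO for 5 hr at 37 C, then loaded with FRET substrate for 1.5 hr at room temperature.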

[11] = qHTS assay to identify small molecule agonists of the NFkB signaling pathway - cell viability counter screen (AID 1159515; calls by dose curve; also: series mostly up to about 61 µM; % is scaled to controls: 0 for no effect and ±100 for the full control effect; nearly all actives have a fitted effect of over 55% in size)
In short: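 Multiplexed viability readout: after the 5 hr compound exposure and 1.5 hr FRET substrate step, CellTiter-Glo reagent went into the same NFkB-bla ME-180 wells; ATP luminescence was measured after 30 min at room temperature.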

[12] = qHTS assay to identify small molecule agonists of the endoplasmic reticulum stress response signaling pathway (AID 1159516; active = well fitted activation curve with a large enough effect in the signal ratio in the repeat runs, not every such curve was filed as active; the % refers to the signal ratio; also: % is scaled to controls: 0 for no effect and ±100 for the full control effect)
In short: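 Tox21 10K library screened in quantitative HTS format on ESRE-bla HeLa cells, a beta-lactamase reporter under ER stress response element control; 5 hr treatment, FRET read.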

[13] = qHTS assay to identify small molecule agonists of the endoplasmic reticulum stress response signaling pathway - cell viability counter screen (AID 1159517; calls by dose curve; also: series mostly up to about 61 µM; % is scaled to controls: 0 for no effect and ±100 for the full control effect; nearly all actives have a fitted effect of over 50% in size)
In short: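 Cells, HeLa ESRE-bla; density, 1,500/well; dosing, 5 hr at 37 C, 5% CO2; readout, CellTiter-Glo luminescence after 30 min RT.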

[14] = qHTS assay to identify small molecule antagonists of the retinoid-related orphan receptor gamma (ROR-gamma) signaling pathway - cell viability counter screen (AID 1159520)
In short: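 Cytotoxicity was read from cellular ATP (CellTiter-Glo luminescence) after 16 hr at 37 C with 1 uM doxycycline induction. The inducer was added 2 hr after compound transfer to Tet-on ROR gamma CHO cells.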

[15] = target: Nuclear receptor ROR-gamma (Homo sapiens) (UniProt P51449); assay: qHTS assay to identify small molecule antagonists of the retinoid-related orphan receptor gamma (ROR-gamma) signaling pathway (AID 1159521)
In short: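 Readout: ONE-Glo luciferase luminescence, 30 min at room temperature. System: Tet-on RORγ CHO, RORE-LUC. Sequence: compound 2 h, doxycycline 1 uM final, 16 h at 37 C.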

[16] = qHTS assay to identify small molecule agonists of the AP-1 signaling pathway (AID 1159526; calls by dose curve; also: % is scaled to controls: 0 for no effect and ±100 for the full control effect)
[17] = qHTS assay to identify small molecule agonists of the vitamin D receptor (VDR) signaling pathway - cell viability counter screen (AID 743224)
In short: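 Viability is measured in the same wells as the VDR-bla reporter assay: after 16 h compound treatment and 2 h substrate loading, CellTiter-Glo is added and luminescence read 30 min later.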

[18] = target: Bile acid receptor (Homo sapiens) (UniProt Q96RI1); assay: qHTS assay to identify small molecule antagonists of the farnesoid-X-receptor (FXR) signaling pathway (AID 743217; active = well fitted inhibition curve with a large enough effect in the signal ratio in the repeat runs, not every such curve was filed as active; the % refers to the signal ratio; also: % is scaled to controls: 0 for no effect and ±100 for the full control effect)
In short: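 Antagonist mode against 50 uM (final) chenodeoxycholic acid stimulation in FXR-bla HEK 293T cells, 16 h at 37 °C. Inhibition detected as reduced beta-lactamase activity via LiveBLAzer B/G FRET fluorescence after 2 h at room temperature.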

[19] = target: Bile acid receptor (Homo sapiens) (UniProt Q96RI1); assay: qHTS assay to identify small molecule agonists of the farnesoid-X-receptor (FXR) signaling pathway (AID 743220; active = well fitted activation curve with a large enough effect in the signal ratio in the repeat runs, not every such curve was filed as active; the % refers to the signal ratio; also: % is scaled to controls: 0 for no effect and ±100 for the full control effect)
In short: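 Beta-lactamase reporter under UAS control in GeneBLAzer FXR HEK 293T cells (5000/well) measured with LiveBLAzer FRET substrate after 2 h at room temperature. Compound exposure lasted 16 h at 37C.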

[20] = qHTS assay to identify small molecule agonists of the AP-1 signaling pathway - cell viability counter screen (AID 1159525; calls by dose curve; also: nearly all actives have a fitted effect of over 55% in size)
In short: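 Luminescent ATP readout (Cell Titer Glo, 30 min RT), normalised to DMSO and tetra n-octyl ammonium bromide controls. Cells were ME-180 AP-1-bla in 0.5% dialyzed FBS Opti-MEM, with a 5 h, 37 °C compound exposure.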

Chain of Vitamin D3 receptor (Homo sapiens) (P11473 whole entry, looked up): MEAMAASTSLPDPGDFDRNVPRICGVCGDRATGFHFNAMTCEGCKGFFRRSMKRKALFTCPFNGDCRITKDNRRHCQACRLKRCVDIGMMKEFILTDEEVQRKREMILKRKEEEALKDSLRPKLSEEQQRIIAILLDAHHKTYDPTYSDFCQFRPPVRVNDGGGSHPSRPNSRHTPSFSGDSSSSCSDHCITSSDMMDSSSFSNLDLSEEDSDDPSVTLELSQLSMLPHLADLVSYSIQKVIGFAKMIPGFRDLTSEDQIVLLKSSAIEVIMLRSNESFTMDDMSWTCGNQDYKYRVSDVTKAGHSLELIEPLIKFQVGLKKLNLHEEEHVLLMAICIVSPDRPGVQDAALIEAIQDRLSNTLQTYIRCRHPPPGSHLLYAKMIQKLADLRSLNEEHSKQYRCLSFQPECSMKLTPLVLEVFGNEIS
Chain of Peroxisome proliferator-activated receptor delta (Homo sapiens) (Q03181 whole entry, looked up): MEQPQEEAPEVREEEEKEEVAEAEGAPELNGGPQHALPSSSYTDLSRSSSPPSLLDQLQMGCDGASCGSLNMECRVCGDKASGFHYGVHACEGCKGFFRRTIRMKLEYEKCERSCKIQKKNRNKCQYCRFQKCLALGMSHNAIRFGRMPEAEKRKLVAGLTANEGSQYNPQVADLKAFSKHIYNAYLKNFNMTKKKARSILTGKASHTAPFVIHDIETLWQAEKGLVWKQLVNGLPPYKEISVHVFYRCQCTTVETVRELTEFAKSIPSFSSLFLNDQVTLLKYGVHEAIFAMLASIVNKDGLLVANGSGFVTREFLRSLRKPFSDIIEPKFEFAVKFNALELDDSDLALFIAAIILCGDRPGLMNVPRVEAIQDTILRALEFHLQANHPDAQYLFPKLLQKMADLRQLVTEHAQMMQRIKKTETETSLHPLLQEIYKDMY
Chain of Bile acid receptor (Homo sapiens) (Q96RI1 whole entry, looked up): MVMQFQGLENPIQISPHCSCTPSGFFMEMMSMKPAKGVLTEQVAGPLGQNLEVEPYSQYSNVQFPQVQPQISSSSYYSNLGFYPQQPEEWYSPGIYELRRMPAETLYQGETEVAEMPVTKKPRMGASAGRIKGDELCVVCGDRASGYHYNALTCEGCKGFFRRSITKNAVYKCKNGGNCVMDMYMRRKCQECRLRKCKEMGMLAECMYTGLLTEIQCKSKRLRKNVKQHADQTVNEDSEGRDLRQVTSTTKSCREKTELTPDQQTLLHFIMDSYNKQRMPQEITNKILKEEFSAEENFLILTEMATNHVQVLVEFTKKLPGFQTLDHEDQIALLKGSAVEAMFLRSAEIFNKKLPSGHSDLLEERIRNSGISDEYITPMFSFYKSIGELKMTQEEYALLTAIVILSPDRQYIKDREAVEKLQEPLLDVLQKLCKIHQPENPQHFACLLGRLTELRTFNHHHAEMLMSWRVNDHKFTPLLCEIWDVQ

CC1(C)CON(Cc2ccccc2Cl)C1=O
inactive: Potency [1] | outcome [2] | outcome [3] | outcome [4] | Potency [5] | outcome [6] | outcome [7] | outcome [8] | outcome [9] | outcome [10] | outcome [11] | outcome [12] | Potency [13] | Potency [14] | Potency [15] | outcome [16]

O=CNC(N1CCN(C(NC=O)C(Cl)(Cl)Cl)CC1)C(Cl)(Cl)Cl (stereo unspecified)
inactive: Potency [1] | outcome [2] | outcome [3] | Potency [5] | outcome [8] | outcome [9] | outcome [10] | outcome [11] | outcome [12] | Potency [13] | Potency [14] | Potency [15] | outcome [16]

CN1CCC(O)(c2ccc(F)cc2)C(C(=O)c2ccc(F)cc2)C1 (stereo unspecified)
inactive: Potency [1] | outcome [2] | outcome [3] | outcome [4] | outcome [6] | outcome [7] | Potency [17] | outcome [10] | outcome [11] | outcome [12] | Potency [13] | Potency [14] | Potency [15] | outcome [16]

COCC(=O)N(c1c(C)cccc1C)N1CCOC1=O
inactive: Potency [1] | outcome [2] | outcome [3] | outcome [4] | Potency [18] | Potency [5] | outcome [19] | outcome [6] | outcome [7] | outcome [8] | Potency [17] | outcome [9] | outcome [10] | outcome [11] | outcome [12] | Potency [13] | Potency [14] | Potency [15] | outcome [16]

CCOP(=S)(OCC)SCSP(=S)(OCC)OCC
inactive: Potency [1] | outcome [2] | outcome [4] | outcome [6] | outcome [7] | Potency [17] | outcome [9] | outcome [10] | outcome [11] | outcome [12] | Potency [13] | Potency [14] | Potency [15] | Potency [20]

Cc1cnc[nH]1
inactive: Potency [1] | outcome [2] | outcome [3] | outcome [4] | Potency [18] | Potency [5] | outcome [19] | outcome [6] | outcome [7] | Potency [17] | outcome [9] | outcome [10] | outcome [11] | outcome [12] | Potency [13] | Potency [14] | Potency [20] | outcome [16]

C(CCOCC1CO1)COCC1CO1 (stereo unspecified)
inactive: outcome [2] | outcome [3] | outcome [4] | Potency [18] | outcome [19] | outcome [6] | outcome [7] | Potency [17] | outcome [9] | outcome [10] | outcome [11] | outcome [12] | Potency [13] | Potency [14] | Potency [15] | outcome [16]

CN1CCC(N(Cc2ccccc2)c2ccccc2)CC1
active: Potency [1] 26.6 µM
inactive: outcome [2] | outcome [4] | outcome [6] | outcome [7] | outcome [8] | outcome [9] | outcome [10] | outcome [11] | outcome [12] | Potency [13] | Potency [14] | Potency [15]

CC(COc1ccc(Oc2ccccc2)cc1)Oc1ccccn1 (stereo unspecified)
inactive: Potency [1] | outcome [2] | outcome [4] | Potency [18] | outcome [19] | outcome [6] | outcome [7] | outcome [8] | Potency [17] | outcome [10] | outcome [11] | outcome [12] | Potency [13] | Potency [14] | Potency [15] | outcome [16]

CC(C)(C)NCC(O)c1cc(Cl)c(N)c(Cl)c1 (stereo unspecified)
inactive: Potency [1] | outcome [2] | Potency [18] | Potency [5] | outcome [19] | outcome [6] | outcome [7] | outcome [8] | outcome [9] | outcome [10] | outcome [11] | outcome [12] | Potency [13] | Potency [14] | Potency [20] | outcome [16]

O=C1c2ccccc2C(=O)c2ccccc21
inactive: outcome [2] | outcome [3] | outcome [4] | Potency [5] | outcome [6] | outcome [7] | outcome [8] | Potency [17] | outcome [10] | outcome [11] | outcome [12] | Potency [13] | activity, negative = cytotoxicity [14] -0.509% [at 19 µM] | activity change, negative = inhibition [15] 99.4% [at 19 µM] | activation [16] 11.5% [at 15.8 µM]

C#C[C@]1(O)C=C[C@H]2[C@@H]3CCC4=CC(=O)CC[C@@H]4[C@H]3CC[C@@]21CC
inactive: Potency [1] | outcome [2] | outcome [3] | Potency [5] | outcome [6] | Potency [17] | outcome [10] | outcome [11] | outcome [12] | Potency [13] | Potency [14] | Potency [20] | outcome [16]

Cc1coc2c1CCC(C)C2 (stereo unspecified)
inactive: Potency [1] | outcome [2] | outcome [4] | outcome [6] | outcome [7] | outcome [9] | outcome [10] | outcome [11] | outcome [12] | Potency [13] | Potency [14] | Potency [15] | outcome [16]
